# Compounds without any hit were thinned out: in the full panel of roughly 83,000, 20% have a hit.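 48-hour exposure, single concentration, 96-well plates; percent growth endpoint where 0 means no net growth. Active: below 10.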 A number with no mark means an inactive call. The source made the active and inactive calls.
# System: RPMI-8226 leukemia
# Experiment: NCI-60 one-dose screen, 48 h (100 = growth as untreated, 0 = no growth, -100 = all killed)
# Settings: 10 µM unless noted
row,Compound,growth
1,CCN(CC)C(=O)O/N=C(/C)c1ccccc1,105%
2,C=C1C(=O)O[C@H]2[C@H]1CC/C(COC(=O)NCc1ccc(Cn3c(=O)sn(CCCl)c3=O)cc1)=C\CC[C@@]1(C)O[C@@H]21,2.37% (active)
3,COc1ccc2c(c1)sc1nc(-c3ccccc3)c(-c3cccc4ccccc34)n12,18.8%
4,c1ccc(-c2nnn(-c3ccccc3)n2)cc1,98.6%
5,CC(C)N(C(=S)SSC(=S)N(C(C)C)C(C)C)C(C)C,87.2%
6,Cc1ccc2c(C)c3c(ccc4ccccc43)c[n+]2c1,47.8%
7,O=C(N/N=C/c1ccc([N+](=O)[O-])cc1)c1ccccc1Nc1ccnc(C(F)(F)F)c1,11.2%
8,CC(C)CC1NC(=O)C(CC(C)C)N(CO)C1=O (stereo not drawn),81.1%
9,Cc1ccccc1C1CC(=O)c2ccccc2C1C (stereo not drawn),93.8%
10,O=C1/C(=C/N2N=C(c3ccc(Cl)cc3)CC2c2ccccc2O)SC(=S)N1c1cccc(C(F)(F)F)c1 (stereo not drawn),25.4%
11,CN(C)CC(=O)c1ccc2cc(Br)c3ccccc3c2c1,46.9%
12,CCN(C(=O)CCl)C(C)(C)C(SSSC(c1ccc(Cl)cc1)C(C)(C)N(CC)C(=O)CCl)c1ccc(Cl)cc1 (stereo not drawn),51.7%
13,COc1ccc(NC(=O)Cn2c(=O)sc3c(-c4ccc(Cl)cc4)cc(-c4ccc(Cl)cc4)nc32)cc1,116%
14,COc1cccc(/C=N\Nc2ccc([N+](=O)[O-])cn2)c1O,62.6%
15,CCN(CC)CC(=O)Nc1c(C)cc(C(=O)NN)cc1C,120%
16,CCCC(CCC)(C(N)=O)C(=O)O,112%
17,COc1cnc2c(c1)C(=O)c1c-2n(CCCNC(C)C)c(=O)c2cc(Cl)ccc12,-59% (active)
18,Cc1nn(-c2cccc(Cl)c2)c(C)c1N=Nc1ccc(Br)cc1,95.4%
19,CCCCCCCCCCCCNC(=O)N[C@H](C(=O)N[C@H]1/C=C/OCCNC(=O)/C=C/[C@H](C(C)C)NC1=O)C(C)C,60.3%
20,Cc1ccc(C(CN(C)C)C(=O)c2ccccc2)cc1 (stereo not drawn),-41% (active)

row,Compound,growth
1,CCCCCCCCCCCCCCCCCC(=O)[O][Sn]([CH2]CCC)([CH2]CCC)[CH2]CCC,-30.8% (active)
2,Cc1c2c(cc3c1[nH]c1ccccc13)C=NCC2,87%
3,COc1ccc(C(=O)C(CN(C)C)c2ccc(OC)cc2)cc1 (stereo not drawn),1.35% (active)
4,CC(=O)O[C@H]1CC[C@]2(C)[C@H]3CC=C4[C@@H]5CC(C)(C)CC[C@]5(C(=O)OCC(COC(=O)C(Cl)Cl)(COC(=O)C(Cl)Cl)NC(=O)C(Cl)Cl)CC[C@@]4(C)[C@]3(C)CC[C@H]2C1(C)C,33.5%
5,COc1ccc2c(c1)C1=NN(C(=O)CO)[C@H](c3ccc(OC(F)(F)F)cc3)[C@@H]1CC2,42.9%
6,COc1ccc(Cl)cc1Nc1nc(C(F)(F)F)ccc1C(=O)NN,4.71% (active)
7,CC(C)c1cccc(C#N)c1,106%
8,COc1ccc2nc3ccccc3c(NCc3ccc(C)cc3)c2c1,-46.2% (active)
9,CS(=O)(=O)c1ccc(C(=O)N/N=C/c2ccccc2Cl)cc1,115%
10,CC(C)(C)c1ccc(C(=O)Nc2sc3cc(O)ccc3c2C(N)=O)cc1,5.05% (active)
11,COc1cc(/C=C\c2cc(/C=C\c3ccc(O)c(OC)c3)n(C(=O)Nc3ccc(C(F)(F)F)cc3)n2)ccc1O,-0.214% (active)
12,CCOC(=O)c1cc(N)nc2ccccc12,106%
13,CCSCC1CC(O)(c2ccccc2)C(c2ccccc2)C(c2ccc(F)cc2)O1 (stereo not drawn),-16.1% (active)
14,CN1C2CCC1/C(=C\c1ccc(Cl)cc1)C(=O)/C2=C/c1ccc(Cl)cc1,20.2%
15,CCOC(=O)C1=C(C)NC(=S)NC1c1ccccc1 (stereo not drawn),112%
16,C=C1C(=O)O[C@H]2[C@H]1CC/C(COC(=O)N[C@@H](Cc1c[nH]c3ccccc13)C(=O)OC)=C\CC[C@@]1(C)O[C@@H]21,-14.2% (active)
17,Cc1nc(N)nc2c1CCC(Nc1ccccc1)S2 (stereo not drawn),113%
18,COc1cc(OC)c2sc(-c3ccc(-n4cncc4-c4ccc(OC)c(N)c4)cc3)nc2c1,51.8%
19,COc1cc(OC)cc(-c2ccc(-c3ccc(C(=N)N)s3)s2)c1,-62.9% (active)

# System: OVCAR-8 ovarian
# Experiment: as above
# Settings: 10 µM unless noted
row,Compound,growth
1,CCN(CC)C(=O)O/N=C(/C)c1ccccc1,93.3%
2,C=C1C(=O)O[C@H]2[C@H]1CC/C(COC(=O)NCc1ccc(Cn3c(=O)sn(CCCl)c3=O)cc1)=C\CC[C@@]1(C)O[C@@H]21,92.1%
3,COc1ccc2c(c1)sc1nc(-c3ccccc3)c(-c3cccc4ccccc34)n12,19.4%
4,c1ccc(-c2nnn(-c3ccccc3)n2)cc1,107%
5,CC(C)N(C(=S)SSC(=S)N(C(C)C)C(C)C)C(C)C,111%
6,Cc1ccc2c(C)c3c(ccc4ccccc43)c[n+]2c1,52.5%
7,O=C(N/N=C/c1ccc([N+](=O)[O-])cc1)c1ccccc1Nc1ccnc(C(F)(F)F)c1,86.8%
8,CC(C)CC1NC(=O)C(CC(C)C)N(CO)C1=O (stereo not drawn),107%
9,Cc1ccccc1C1CC(=O)c2ccccc2C1C (stereo not drawn),106%
10,O=C1/C(=C/N2N=C(c3ccc(Cl)cc3)CC2c2ccccc2O)SC(=S)N1c1cccc(C(F)(F)F)c1 (stereo not drawn),59.7%
11,CN(C)CC(=O)c1ccc2cc(Br)c3ccccc3c2c1,57.9%
12,CCN(C(=O)CCl)C(C)(C)C(SSSC(c1ccc(Cl)cc1)C(C)(C)N(CC)C(=O)CCl)c1ccc(Cl)cc1 (stereo not drawn),77.9%
13,COc1ccc(NC(=O)Cn2c(=O)sc3c(-c4ccc(Cl)cc4)cc(-c4ccc(Cl)cc4)nc32)cc1,107%
14,COc1cccc(/C=N\Nc2ccc([N+](=O)[O-])cn2)c1O,10.6%
15,CCN(CC)CC(=O)Nc1c(C)cc(C(=O)NN)cc1C,107%
16,CCCC(CCC)(C(N)=O)C(=O)O,102%
17,COc1cnc2c(c1)C(=O)c1c-2n(CCCNC(C)C)c(=O)c2cc(Cl)ccc12,-41.6% (active)
18,Cc1nn(-c2cccc(Cl)c2)c(C)c1N=Nc1ccc(Br)cc1,97.4%
19,CCCCCCCCCCCCNC(=O)N[C@H](C(=O)N[C@H]1/C=C/OCCNC(=O)/C=C/[C@H](C(C)C)NC1=O)C(C)C,96%
20,Cc1ccc(C(CN(C)C)C(=O)c2ccccc2)cc1 (stereo not drawn),14.5%

row,Compound,growth
1,CCCCCCCCCCCCCCCCCC(=O)[O][Sn]([CH2]CCC)([CH2]CCC)[CH2]CCC,-57% (active)
2,Cc1c2c(cc3c1[nH]c1ccccc13)C=NCC2,94.1%
3,COc1ccc(C(=O)C(CN(C)C)c2ccc(OC)cc2)cc1 (stereo not drawn),42.2%
4,CC(=O)O[C@H]1CC[C@]2(C)[C@H]3CC=C4[C@@H]5CC(C)(C)CC[C@]5(C(=O)OCC(COC(=O)C(Cl)Cl)(COC(=O)C(Cl)Cl)NC(=O)C(Cl)Cl)CC[C@@]4(C)[C@]3(C)CC[C@H]2C1(C)C,68.5%
5,COc1ccc2c(c1)C1=NN(C(=O)CO)[C@H](c3ccc(OC(F)(F)F)cc3)[C@@H]1CC2,98%
6,COc1ccc(Cl)cc1Nc1nc(C(F)(F)F)ccc1C(=O)NN,18.9%
7,CC(C)c1cccc(C#N)c1,95.1%
8,COc1ccc2nc3ccccc3c(NCc3ccc(C)cc3)c2c1,28.7%
9,CS(=O)(=O)c1ccc(C(=O)N/N=C/c2ccccc2Cl)cc1,97.1%
10,CC(C)(C)c1ccc(C(=O)Nc2sc3cc(O)ccc3c2C(N)=O)cc1,81.2%
11,COc1cc(/C=C\c2cc(/C=C\c3ccc(O)c(OC)c3)n(C(=O)Nc3ccc(C(F)(F)F)cc3)n2)ccc1O,0.433% (active)
12,CCOC(=O)c1cc(N)nc2ccccc12,108%
13,CCSCC1CC(O)(c2ccccc2)C(c2ccccc2)C(c2ccc(F)cc2)O1 (stereo not drawn),1.93% (active)
14,CN1C2CCC1/C(=C\c1ccc(Cl)cc1)C(=O)/C2=C/c1ccc(Cl)cc1,-27.1% (active)
15,CCOC(=O)C1=C(C)NC(=S)NC1c1ccccc1 (stereo not drawn),103%
16,C=C1C(=O)O[C@H]2[C@H]1CC/C(COC(=O)N[C@@H](Cc1c[nH]c3ccccc13)C(=O)OC)=C\CC[C@@]1(C)O[C@@H]21,37.1%
17,Cc1nc(N)nc2c1CCC(Nc1ccccc1)S2 (stereo not drawn),103%
18,COc1cc(OC)c2sc(-c3ccc(-n4cncc4-c4ccc(OC)c(N)c4)cc3)nc2c1,84.3%
19,COc1cc(OC)cc(-c2ccc(-c3ccc(C(=N)N)s3)s2)c1,-58.8% (active)
